From the supplement of paper PMC6555819

The sequences below were run on VDR:RXRa (NR concentration 270 nM, RXRa partner concentration 90 nM) (assay: PBM binding z-score (relative to random genomic background probes); higher = stronger binding; sequences stand for … in GC…GCGATTGACAGCGTAGAATGAAGG).
Method: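 Protein-binding microarray (Agilent 4x180K custom design, double-stranded 60-nt probes: 5' GC cap, 34-nt variable region, 24-nt constant primer region; full probe sequence given). Purified or IVT nuclear receptor:RXRα heterodimers (3:1 NR:RXRα, mostly 270:90 nM) or homodimers were incubated for 1 h in PBS with 2% milk and no ligand, then detected with Alexa488 antibodies. Fluorescence from o1-orientation probes (~5 replicates averaged) was converted to z-scores against 500 random hg19 background probes. Variable regions are seed direct-repeat (DR0–DR5) sites, all their single-nucleotide variants and half-site ablations.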

| Sequence | PBM binding z-score |
| --- | --- |
| GCTCGGAGGAAAAGGTCAGAGCTTTGTCCGTAGA | 2.14 |
| TCTAGAAGGCCAGAGGGTCACTCAAGAGGTACGG | 2.05 |
| CCTACTGGGCCATCAGGTCATGGATATCAACGTT | 1.54 |
| CCTAGTTGGTCAAAGTCACACACGCTATAGGTAC | 0.996 |
| TCTCGTAGATCAGCAGGTTAAGAAAGCTGGCCAA | 0.21 |
| ACTAGCAGGCCAAGTTTGGGGCACTCAAACAAAG | -0.558 |
| AGTCAAAGTTCATCTACGTAACGTAAGATATGCT | 4.77 |
| TAGCCTAGGTCAGATCGGGCCCGTATACGCTATA | 0.22 |
| CCAGCTAGGTCATGGTCAGCTAATCTACAGTATG | 1.6 |
| GCTCGGAGGACAAGGACAGAGCTTTGTCCGTAGA | -0.798 |
| CGACCAAGGTGAACAAGGTCGTTGATTACTATTC | 6.02 |
| CCTCGGACGACAACAGGAGGTCAGAGCTGCCAGA | 1.52 |
| TCTATAAGTTGAAGGGCAACCGACGAGTCCGTTT | 1.07 |
| CCTTAAGGGTCACTGACAGGTTATAGCATTTGGA | 5 |
| CGAACTAGGTCAGAACAGGACAGTGATGGATGAT | 0.651 |
| CAAACTAGGTCCAGAGGTCAAAGTCCGCTTCCCG | 5.14 |
| ATCTCTAGGTAACCAAGTTCCGTGAATGCCGAAC | 0.306 |
| TCGAGTAGGTCAGGGGCATTCAGAATGGCGTCGA | 1.55 |
| CGTCAAAGTTCAACAAAGGTAACGTAAAGCACGC | 4.46 |
| GCAGACAGGTGAAACGTAGGTAACTCAGGGTGGC | -0.315 |

| Sequence | PBM binding z-score |
| --- | --- |
| CCTAGCAGGCCAGGGTCCCTCAAGCATTTCGCTT | -0.596 |
| CCTTACGTGTCAAGGTTATAGCACGGGTGGTACG | 0.738 |
| CCTTACTGGTCAAGGTTATAGCACGGGTGGTACG | 0.737 |
| TCATATAGGTAAAGGTGAAACTCGAACGATATGA | 0.901 |
| CGCCCAAGGTCAATGCTAGGTCAGTGAAAGCATT | 4.59 |
| TAGCCTAGGTCATGGTCCAGTATACCACGCGAAC | 2.14 |
| CTCGAAAGGTCGGTTGAGGTGAGTAGACGGATAA | 1.99 |
| TCTTGTAGATCAAGCAGGTTAAGGAAGCCTGAGT | -0.0838 |
| ACTATTAGTTGAGACGAGGCCAACCGATAGGTTG | 0.333 |
| CCGACTGCGGCAAAGGTTACCATACTCAGTACGA | 0.959 |
| TCTTGTAGATAAATAGAGGTTAAGAAAGTGCGCT | 1.87 |
| CGTCCAAGGTCAATGCTAGGTCAGTGTAAGCATT | 4.85 |
| TAGCCTAGGTCATGCGGGCCAGTACAGTGTCGGC | 2.83 |
| TATACAGGGTCAAAGGCCAGTGTACGAATGTCGA | 4.84 |
| CCTGCTAGGGCAATGGTCAGCTAAAGCAGCTCGC | -0.874 |
| TCGAGTAGGTTACCATTGGGGCATTCAGCTTTCT | 0.0183 |
| CCTACTAGGTCATGGTCAGCTAATCTACAGTATG | 1.8 |
| GCTGCTAGGTCAACTGATTGTCAGCTAAAGCTCG | 1.14 |
| CCAGACAGGTGGAAGGTAACTCAGTCTGGTACGC | -0.365 |
| GGAAGGAGGGCAAAGTTGATAGCATCTGTCGACG | 0.964 |
